Reference: PubChem BioAssay
Active and inactive are the calls of the source.

Tests used:
[1] = small molecules captured by biotinylated probe aFSTL3 – biochemical, small-molecule microarray, fluorescence 635/667, stem cell growth factor project, primary screen (AID 1064); conditions: higher = more signal;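 further: measures binding of the biotinylated anti-FSTL3 antibody to printed compounds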
[2] = binders from COS7 lysate, DM2A8 probe, primary screen, torsin A project, cell lysate, small-molecule microarray, fluorescence 635/667 (AID 1065); conditions: higher = more signal, COS7 lysate expressing mutant human TOR1A
[3] = small molecules captured by biotinylated probe aFGF2 – biochemical, small-molecule microarray, fluorescence 635/667, stem cell growth factor project, primary screen (AID 1067); conditions: higher = more signal;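 further: measures binding of biotinylated aFGF2 protein to printed compounds on slides; z-score merges feature fluorescence and signal-to-noise across triplicate slides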
[4] = small molecules captured by biotinylated probe aFGF10 – biochemical, small-molecule microarray, fluorescence 635/667, stem cell growth factor project, primary screen (AID 1071); conditions: higher = more signal;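 further: score merges 667 nm spot intensity and signal to noise from triplicate slides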
[5] = target: Neurogenic locus notch homolog protein 2 (Homo sapiens) (UniProt Q04721); experiment: small molecules binding Notch2 protein – biochemical, small-molecule microarray, 635 nm fluorescence, stem cell growth factors, primary screen (AID 1073); conditions: higher = more signal
[6] = target: Pro-neuregulin-1, membrane-bound isoform (Homo sapiens) (UniProt Q02297); experiment: small molecules binding neuregulin-1 protein – biochemical, small-molecule microarray, fluorescence 635/667, psychiatric disease protein project, primary screen (AID 1075); conditions: NRG1 binding, 635 nm fluorescence, higher = more signal;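 further: score combines 667 nm spot fluorescence with signal to noise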
[7] = system: Neuregulin-1 EGF-like domain; experiment: small molecules binding NRG1 EGF domain – biochemical, small-molecule microarray, 635 nm fluorescence, primary screen (AID 1081); conditions: higher = more signal;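 further: binding of the protein to compounds printed on small-molecule microarray slides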
[8] = FRG1 expression reporter modulators in myotubes – cell-based, C2C12 myotubes, firefly/Renilla luciferase, luminescence, FRG1 inhibition for FSHD, primary screen (AID 1084); conditions: FRG1 promoter luciferase, higher = more signal, called active from +8 up or from −8 down
[9] = small molecules captured by biotinylated probe aFST – biochemical, small-molecule microarray, fluorescence 635/667, stem cell growth factor project, primary screen (AID 1086); conditions: higher = more signal;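 further: score merges 667 nm fluorescence with signal-to-noise of each printed compound spot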
[10] = binders of probe aHhip on microarray, primary screen, stem cell growth factor project, biochemical, small-molecule microarray, fluorescence 635/667 (AID 1087); conditions: higher = more signal;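 further: score merges spot fluorescence at 667nm with spot signal to noise ratio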
[11] = system: PRMT1 (protein arginine N-methyltransferase 1); experiment: small molecules binding arginine methyltransferase PRMT1 – biochemical, small-molecule microarray, 635 nm fluorescence, primary screen (AID 1088); conditions: higher = more signal;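 further: binding of Prmt1 protein to compounds spotted on small-molecule microarray slides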
[12] = growth effects on S. cerevisiae YJM789 – YJM789 clinical isolate, OD600, 24 h, basal, primary screen (AID 1089); conditions: higher = more signal, called active from +8 up or from −8 down;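 further: growth of clinical yeast isolate S. cerevisiae YJM 789 seeded 1000 cells per well; test concentration not given here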
[13] = S. pombe growth modifiers, basal conditions – strain 972, OD600, 24 h, no modulator, primary screen (AID 1090);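 further: basal condition with compound alone and no growth modifier present; test concentration not given here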; conditions: S. pombe 972 growth, higher = more signal, called active from +8 up or from −8 down
[14] = budding yeast growth modifiers under rapamycin – strain BY4716, OD600, 96 h, primary screen (AID 1091); further: test concentration not given here; conditions: S. cerevisiae BY4716 + rapamycin, higher = more signal, called active from +8 up or from −8 down
[15] = target: Torsin-1A-interacting protein 2 (Homo sapiens) (UniProt Q8NFQ8); experiment: small molecules binding lysate-expressed LULL1 – cell lysate, human LULL1 lysate, 635/667 nm fluorescence, primary screen (AID 1092); conditions: small-molecule microarray, hLULL1 lysate binding, 635 nm fluorescence; higher = more signal;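 further: probe is lysate of COS7 cells overexpressing human LULL1; score merges per-feature 667 nm fluorescence with signal-to-noise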
[16] = optical density change of DRC41 E. coli – strain DRC41, OD650, 24 h, E. coli filamentation project, primary screen (AID 1093);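 further: MC1000 strain lacking acrAB efflux and sulA so SOS filamentation is blocked; test concentration not given here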; conditions: E. coli DRC41 growth, higher = more signal, called active from +8 up or from −8 down
[17] = probe aLefty2 binding to arrayed compounds – biochemical, biotinylated probe, 635/667 nm fluorescence, primary screen (AID 1094); conditions: small-molecule microarray, higher = more signal;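 further: score merges spot fluorescence near 667 nm with spot signal-to-noise ratio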
[18] = system: Noggin (protein binding on small-molecule microarray); experiment: small molecules binding Noggin protein – biochemical, 635/667 nm fluorescence, primary screen (AID 1095); conditions: 635 nm fluorescence, higher = more signal;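 further: score merges 667 nm feature fluorescence with signal to noise over triplicate slides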
[19] = target: Neurogenic locus notch homolog protein 3 (Homo sapiens) (UniProt Q9UM47); experiment: small molecules binding NOTCH3 protein – biochemical, 635/667 nm fluorescence, primary screen (AID 1096); conditions: small-molecule microarray, 635 nm fluorescence, higher = more signal
[20] = probe aEGFR binding to arrayed compounds – biochemical, biotinylated probe, 635/667 nm fluorescence, primary screen (AID 1097); conditions: small-molecule microarray, higher = more signal;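 further: probe is a biotinylated anti-EGFR antibody binding compounds printed on slides; score combines fluorescence near 667 nm and signal to noise of each spot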

Neurogenic locus notch homolog protein 3 (Homo sapiens), sequence (Q9UM47 whole entry, looked up): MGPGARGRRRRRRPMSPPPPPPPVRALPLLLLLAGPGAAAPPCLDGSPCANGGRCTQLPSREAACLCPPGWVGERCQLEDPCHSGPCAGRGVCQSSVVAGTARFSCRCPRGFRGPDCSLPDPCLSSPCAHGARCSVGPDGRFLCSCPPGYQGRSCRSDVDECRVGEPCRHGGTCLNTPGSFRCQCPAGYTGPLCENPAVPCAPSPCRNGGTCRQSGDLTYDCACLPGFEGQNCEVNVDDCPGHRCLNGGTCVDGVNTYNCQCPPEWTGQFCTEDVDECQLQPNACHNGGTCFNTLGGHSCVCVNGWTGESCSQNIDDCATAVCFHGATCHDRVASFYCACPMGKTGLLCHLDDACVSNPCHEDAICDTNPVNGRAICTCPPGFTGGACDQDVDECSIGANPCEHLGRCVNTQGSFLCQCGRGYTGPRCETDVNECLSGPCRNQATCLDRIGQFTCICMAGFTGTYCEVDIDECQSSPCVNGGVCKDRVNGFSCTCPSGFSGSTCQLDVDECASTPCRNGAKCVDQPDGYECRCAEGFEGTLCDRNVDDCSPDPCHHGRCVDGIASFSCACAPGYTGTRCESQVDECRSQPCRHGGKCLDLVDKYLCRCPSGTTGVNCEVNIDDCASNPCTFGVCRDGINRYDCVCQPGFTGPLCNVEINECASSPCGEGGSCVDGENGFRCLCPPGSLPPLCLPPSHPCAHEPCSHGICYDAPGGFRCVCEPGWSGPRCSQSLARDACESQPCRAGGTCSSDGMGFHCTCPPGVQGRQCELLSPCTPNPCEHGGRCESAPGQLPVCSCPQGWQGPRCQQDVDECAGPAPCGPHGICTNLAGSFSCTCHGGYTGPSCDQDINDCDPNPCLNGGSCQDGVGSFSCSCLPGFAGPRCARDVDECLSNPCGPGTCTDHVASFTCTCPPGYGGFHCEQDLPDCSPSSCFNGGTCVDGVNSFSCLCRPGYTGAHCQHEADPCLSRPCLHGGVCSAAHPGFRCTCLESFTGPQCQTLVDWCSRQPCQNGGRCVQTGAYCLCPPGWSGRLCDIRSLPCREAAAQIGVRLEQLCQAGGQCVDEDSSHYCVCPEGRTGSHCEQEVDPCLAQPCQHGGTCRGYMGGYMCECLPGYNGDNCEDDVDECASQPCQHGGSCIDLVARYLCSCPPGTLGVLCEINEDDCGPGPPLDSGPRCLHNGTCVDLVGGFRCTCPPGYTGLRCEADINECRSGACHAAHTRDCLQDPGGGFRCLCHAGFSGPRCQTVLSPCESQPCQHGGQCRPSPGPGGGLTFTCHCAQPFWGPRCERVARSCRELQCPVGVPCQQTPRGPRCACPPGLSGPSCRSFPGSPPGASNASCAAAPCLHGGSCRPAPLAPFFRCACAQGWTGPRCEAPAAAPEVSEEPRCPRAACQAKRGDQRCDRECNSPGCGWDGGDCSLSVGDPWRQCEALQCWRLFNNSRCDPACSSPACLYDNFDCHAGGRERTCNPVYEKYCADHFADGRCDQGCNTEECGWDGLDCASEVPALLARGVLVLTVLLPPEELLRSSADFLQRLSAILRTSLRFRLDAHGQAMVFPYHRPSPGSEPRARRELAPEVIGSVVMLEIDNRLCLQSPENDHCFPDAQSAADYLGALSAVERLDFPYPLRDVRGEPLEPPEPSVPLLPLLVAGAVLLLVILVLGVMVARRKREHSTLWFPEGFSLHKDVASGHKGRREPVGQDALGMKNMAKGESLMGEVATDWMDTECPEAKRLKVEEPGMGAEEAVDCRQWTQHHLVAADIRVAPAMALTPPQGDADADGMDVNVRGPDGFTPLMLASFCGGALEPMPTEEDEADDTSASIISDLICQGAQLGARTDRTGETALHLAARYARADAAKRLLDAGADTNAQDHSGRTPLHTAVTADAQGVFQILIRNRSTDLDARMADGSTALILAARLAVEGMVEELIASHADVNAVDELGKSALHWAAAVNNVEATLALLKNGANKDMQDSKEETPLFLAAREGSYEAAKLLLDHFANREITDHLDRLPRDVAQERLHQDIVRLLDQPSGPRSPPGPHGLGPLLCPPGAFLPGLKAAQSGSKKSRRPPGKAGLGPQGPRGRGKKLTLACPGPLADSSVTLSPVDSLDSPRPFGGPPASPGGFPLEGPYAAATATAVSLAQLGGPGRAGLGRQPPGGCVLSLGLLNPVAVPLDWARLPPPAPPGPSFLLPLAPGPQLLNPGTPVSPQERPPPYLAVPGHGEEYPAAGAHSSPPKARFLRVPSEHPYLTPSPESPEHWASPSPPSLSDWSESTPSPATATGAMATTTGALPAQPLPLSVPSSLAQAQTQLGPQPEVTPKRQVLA
Torsin-1A-interacting protein 2 (Homo sapiens), sequence (Q8NFQ8 whole entry, looked up): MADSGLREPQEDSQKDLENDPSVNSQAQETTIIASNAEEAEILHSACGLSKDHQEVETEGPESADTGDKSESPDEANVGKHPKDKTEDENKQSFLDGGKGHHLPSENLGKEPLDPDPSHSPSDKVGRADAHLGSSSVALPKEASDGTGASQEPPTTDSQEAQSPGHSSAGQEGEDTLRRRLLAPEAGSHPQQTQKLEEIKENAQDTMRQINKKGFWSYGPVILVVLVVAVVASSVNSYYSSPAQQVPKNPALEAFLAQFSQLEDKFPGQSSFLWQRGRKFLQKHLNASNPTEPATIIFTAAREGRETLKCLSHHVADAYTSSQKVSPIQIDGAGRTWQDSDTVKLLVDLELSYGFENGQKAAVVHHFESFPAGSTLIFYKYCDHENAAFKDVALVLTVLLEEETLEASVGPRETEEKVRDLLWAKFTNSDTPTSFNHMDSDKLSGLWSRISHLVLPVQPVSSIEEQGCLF
Pro-neuregulin-1, membrane-bound isoform (Homo sapiens), sequence (Q02297 whole entry, looked up, the tested form may be a part, canonical isoform): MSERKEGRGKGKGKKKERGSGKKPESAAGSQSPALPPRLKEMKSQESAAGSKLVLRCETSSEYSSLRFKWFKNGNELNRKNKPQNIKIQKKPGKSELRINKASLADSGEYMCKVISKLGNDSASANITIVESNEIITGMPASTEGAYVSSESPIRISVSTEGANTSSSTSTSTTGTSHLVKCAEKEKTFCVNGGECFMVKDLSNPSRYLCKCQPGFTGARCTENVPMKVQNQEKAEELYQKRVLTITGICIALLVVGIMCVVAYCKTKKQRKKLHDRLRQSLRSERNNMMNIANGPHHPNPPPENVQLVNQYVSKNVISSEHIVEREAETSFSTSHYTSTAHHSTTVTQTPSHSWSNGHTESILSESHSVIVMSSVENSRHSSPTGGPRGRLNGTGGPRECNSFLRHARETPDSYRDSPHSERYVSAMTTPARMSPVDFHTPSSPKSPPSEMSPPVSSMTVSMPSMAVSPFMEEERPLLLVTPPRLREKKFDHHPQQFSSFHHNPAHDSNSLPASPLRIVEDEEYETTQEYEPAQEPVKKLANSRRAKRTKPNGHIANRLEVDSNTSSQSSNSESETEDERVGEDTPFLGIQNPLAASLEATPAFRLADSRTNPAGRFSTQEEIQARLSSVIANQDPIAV

SMILES | composite z-score [1] | composite z-score [2] | composite z-score [3] | composite z-score [4] | composite z-score [5] | composite z-score [6] | composite z-score [7] | z-score [8] | composite z-score [9] | composite z-score [10] | composite z-score [11] | z-score [12] | z-score [13] | z-score [14] | composite z-score [15] | z-score [16] | composite z-score [17] | composite z-score [18] | composite z-score [19] | composite z-score [20]
CC(C)N1C(=O)c2ccccc2[C@@H](C(=O)NCC(F)(F)F)[C@@H]1c1ccc(CO)cc1 | 0.277 | -1.16 | -0.133 | -0.0347 | -1.07 | 0.156 | 1.21 | 0.0294 (inactive) | -0.0934 | -0.169 | -0.57 | 0.125 (inactive) | -0.637 (inactive) | 0.0898 (inactive) | 0.952 | -0.199 (inactive) | -0.117 | 0.157 | -0.59 | -0.123
C=C(C)[C@@H]1CC=C(C(O)C2C=CC3C(=O)N(c4ccccc4)C(=O)C3N2Nc2ccc([N+](=O)[O-])cc2)CC1 (stereo not given in full) | -0.308 | 0.356 | -0.0784 | 1.05 | 1.61 | 1.07 | 1.24 | -0.0111 (inactive) | 1.57 | 0.167 | 1.55 | -0.0158 (inactive) | 0.348 (inactive) | 3.6 (inactive) | 3.57 | -1.96 (inactive) | -0.0357 | 0.939 | 1.05 | -0.0435
COc1ccc([Si](C)(C)[C@@H]2[C@@H](CC(=O)N3CCC[C@H]3CO)O[C@]3(C(=O)N(Cc4cccc(N5CCCCC5=O)c4)c4ccccc43)[C@H]2C)cc1 | -0.398 | 0.887 | -0.116 | 0.411 | 0.0236 | 1.07 | 1.07 | -0.0792 (inactive) | -0.015 | -0.0296 | 1.57 | -0.965 (inactive) | -0.388 (inactive) | 0.1 (inactive) | 1.89 | 0.807 (inactive) | -0.183 | 0.894 | 0.625 | -0.0828
CN(C)CCCNC(=O)[C@@H]1c2ccccc2C(=O)N(Cc2ccccc2C(F)(F)F)[C@H]1c1ccc(CO)cc1 | 1 | -0.335 | -0.0416 | -0.702 | -1.03 | 1.01 | -0.23 | -1.28 (inactive) | -0.0464 | -0.149 | 0.986 | 0.0389 (inactive) | -1.28 (inactive) | -0.461 (inactive) | 0.767 | 1.53 (inactive) | 0.0518 | -0.396 | -0.704 | -0.213
CO[C@H]1O[C@H](CO)[C@@H](OC(=O)Nc2ccccc2)[C@H](OC(=O)Nc2ccccc2)[C@H]1OC(=O)Nc1ccccc1 | -0.114 | 0.0396 | 0.118 | 1.17 | 0.971 | 0.888 | 1.34 | 0.921 (inactive) | 0.0643 | -0.0296 | 1.43 | 1.55 (inactive) | 0.759 (inactive) | 0.997 (inactive) | 3.49 | 0.758 (inactive) | -0.134 | 0.772 | 0.814 | -0.0978
COc1ccc([Si](C)(C)[C@H]2[C@H](CC(=O)N3Cc4ccccc4C[C@H]3CO)O[C@@]3(C(=O)N(C)c4c(Br)cc(C)cc43)[C@@H]2C)cc1 | -0.0669 | 0.403 | -0.119 | 0.333 | 0.363 | 1.05 | 1.11 | -4.4 (inactive) | 0.334 | -0.132 | 1.54 | 0.344 (inactive) | 0.788 (inactive) | 5.53 (inactive) | 0.986 | -0.498 (inactive) | -0.0631 | 1.42 | 1.09 | -0.0828
CC(C)C[C@@H]1NC(=O)[C@@H]2C[C@H](C(=O)NCCCCCCNC(=O)CS)[C@H](c3cccc(OCCO)c3)N2C1=O | -0.514 | 1.05 | 0.0379 | 0.968 | 1.34 | 1.21 | 1.39 | 0.509 (inactive) | 0.756 | -0.069 | 1.54 | 0.509 (inactive) | 0.679 (inactive) | 1.52 (inactive) | 2.84 | -0.616 (inactive) | -0.0124 | 1.66 | 1.02 | 0.0618
COc1cc(OC)c(C(O)C2C=CC3C(=O)N(c4ccccc4)C(=O)C3N2Nc2ccc(C(C)C)cc2)cc1Br (stereo not given) | 0.108 | -0.0919 | 0.0559 | 0.774 | 1.44 | 1.4 | 1.28 | -2.19 (inactive) | 1.2 | -0.0994 | 1.48 | -0.0401 (inactive) | 1.09 (inactive) | -0.323 (inactive) | 3.55 | 0.315 (inactive) | 0.136 | -0.276 | 1.05 | 0.582
C=C(CCCC)/C(=C/C[C@@H](OC(C)=O)c1ccc(CO)o1)c1cnc2ccccc2c1 | -0.593 | 0.361 | -0.0744 | 1.14 | 1.31 | 1.31 | 1.28 | -0.16 (inactive) | 0.128 | -0.179 | 1.54 | 1.5 (inactive) | -0.57 (inactive) | 0.824 (inactive) | 1.92 | 0.688 (inactive) | -0.11 | 1.57 | 1.11 | -0.0007
